Test results published in ChEMBL document CHEMBL3988442, “University of Dundee, Small-Polar-MMV Screening Library” (2021).

Each molecule was assayed against AMP-activated protein kinase, AMPK (Homo sapiens) (UniProt P54646+O43741+P54619+Q9UGJ0+Q9Y478+Q13131+Q9UGI9) (assay: AMP-dependent Kinase enzyme assay. An in vitro enzyme assay that detects ADP turnover that is directly proportional to AMPK activity. This uses naive AMPK that is activated during the assay with MK-8722). Details: 30 µM.
Format: functional
Design: scale not given: direction of the effect not stated beside the values
Work on CCc1ccc2nc(-c3cnn(C)c3)cc(C(=O)N3CCOCC3)c2c1 yielded a Percent Effect of 8.54%.
CN(CCc1ncnn1C1Cc2ccccc2C1)C1CCS(=O)(=O)C1 (stereo not given) was tested, and the Percent Effect was -4.47%.
CC(NS(N)(=O)=O)c1ccc(OCc2ccc(F)cc2)cc1 (stereo not given) gave a Percent Effect of 3.51%.
With O=C(NCCc1ccccn1)N1CCOC(c2ccccc2Cl)C1 (stereo not given) the Percent Effect was -1.2%.
For CN(C)c1cccc(C(=O)Nc2cnn(Cc3ccccn3)c2)c1, the Percent Effect was -43.1%.
With CN(c1ncc(S(N)(=O)=O)s1)C1CCc2ccccc2C1 (stereo not given) the Percent Effect was 5.32%.
With FC(F)(F)c1cc(C2CCCN(Cc3cccnc3)C2)n[nH]1 (stereo not given) the Percent Effect was 5.52%.
With Cc1ccc(C)n1-c1ccsc1C(=O)NCC(=O)N1CCCC1 the Percent Effect was 2.6%.
For O=C(NCC(=O)N1CCN(c2ccccc2)CC1)c1sccc1C1CC1, the Percent Effect was -5.62%.
Molecule CN(Cc1cc(Br)cn1C)C(=O)Cc1cccc(O)c1 has a Percent Effect of -0.828%.
O=C1CCCCN1Cc1cccc(OC(F)F)c1 gave a Percent Effect of 11.1%.
Work on Cc1ccccc1C(=O)NC[C@@H]1CCN(C(=O)c2cccn2C)C[C@H]1O yielded a Percent Effect of -3.19%.
Cc1cnc(CN(C)Cc2cccc(OC(F)(F)F)c2)cn1 was tested, and the Percent Effect was -3.05%.
With Cc1noc(C2CCCN(Cn3cc(Cl)cn3)C2)n1 (stereo not given) the Percent Effect was 10.4%.
O=C(c1cc(C2CC2)n[nH]1)N1C[C@H]2CC[C@](O)(c3ccccc3F)[C@H]2C1 showed a Percent Effect of 16%.
With O=C(c1cnc2ccccn12)N1CCCC(c2ccn[nH]2)C1 (stereo not given) the Percent Effect was 7.56%.
CCc1ncc(C(=O)NCCN2CCNC2=O)cn1 was tested, and the Percent Effect was 0.385%.
In the case of CC(c1ccc(F)cc1F)N1CCN(CCC(=O)NC(N)=O)CC1 (stereo not given), the Percent Effect is reported as -3.39%.
C[C@@H]1CN(C(=O)C2(Cn3cccn3)CC2)CC[C@@]1(O)C1CC1 was tested, and the Percent Effect was -6.74%.
Molecule COCCN(CCOC)C(=O)c1cnn(C)c1C has a Percent Effect of -3.12%.
Cc1ncsc1C(=O)OCCN1CCCc2ccccc21 was tested, and the Percent Effect was 8.19%.
With CC(CN(C)Cc1cccc(-n2cccn2)c1)C(F)(F)F (stereo not given) the Percent Effect was -9.02%.
For CC1CN(c2ccccc2Cl)C(=O)CN1C(=O)c1c[nH]c(=O)c(Cl)c1 (stereo not given), the Percent Effect was 5.06%.
In the case of CC(C)CCN(C(=O)Nc1cccc(C(=O)N(C)C)c1)C1CC1, the Percent Effect is reported as -4.54%.
CN(CCCO)Cc1cc(Cl)ccc1OCC(O)CN1CCCCCC1 (stereo not given) was tested, and the Percent Effect was -10.6%.
Cc1csc(C(=O)N2CCC(S(C)(=O)=O)C2)c1 (stereo not given) was tested, and the Percent Effect was -5.3%.
Molecule CC(NC(=O)N1CCC1)c1ccc(S(C)(=O)=O)cc1 (stereo not given) has a Percent Effect of 4.53%.
With COc1ccccc1C1CCN(C(=O)CN2C(=O)OC(C)(C)C2=O)CC1 the Percent Effect was -11.8%.
Molecule Cc1nc(CN2CCN(S(=O)(=O)N3CCCCC3)CC2)oc1C has a Percent Effect of -4.45%.
c1csc(N2CCN(c3ncnc4sccc34)CC2)n1 gave a Percent Effect of 18.5%.
Molecule FC(F)(F)c1cccc(OC2CCN(Cc3c[nH]cn3)CC2)c1 has a Percent Effect of 18%.
CCOc1ccccc1-n1c(C2CC2)n[nH]c1=O showed a Percent Effect of 2.2%.
In the case of COc1cccc(CN(C)Cc2nc3cc(C)ccc3[nH]2)c1O, the Percent Effect is reported as 5.48%.
Cc1cc(-c2cnc(N3CCCC(C)C3)nc2C(C)C)on1 (stereo not given) showed a Percent Effect of 10.4%.
CC(C)[C@H]1CN(Cc2nccn2C)C[C@@H]1NC(=O)COCC(N)=O showed a Percent Effect of 9.37%.
Work on CCOCCC(=O)NC(c1noc(C)n1)c1ccccc1F (stereo not given) yielded a Percent Effect of 1.15%.
Molecule CN(Cc1ccccc1)c1cnn(CC2COCCO2)c(=O)c1 (stereo not given) has a Percent Effect of 10.8%.
Work on Cc1cc(C)cc(OCCN(C)C2CCOC2=O)c1 (stereo not given) yielded a Percent Effect of -0.216%.
CSCCC(NC(=O)c1ccco1)C(=O)N(C)Cc1ccsc1 (stereo not given) was tested, and the Percent Effect was -5.54%.
In the case of CC1(c2ncc(CN3CCSCC3)cn2)CCCCO1 (stereo not given), the Percent Effect is reported as -1.61%.
